Test results taken from article PMC11062922 (Nature Chemical Biology, 2023).
Where two headings read alike, the source gives them in different places.

Tests used:
Design in all cases: species or system human, MV4-11 + K-562 + COLO205 + SK-N-BE2 + OVCAR-8
CAMK2B = details: read-out: apparent Kd, compound concentrations: 100 nM and 1000 nM (sheet 'Samples'), n = 1
CDC42BPG = details: read-out: apparent Kd, compound concentrations: 100 nM and 1000 nM (sheet 'Samples'), n = 1
TGFBR2 = details: read-out: apparent Kd; compound concentrations: 100 nM and 1000 nM (sheet 'Samples'), CATDS: 0.26695766684010303; n = 1
FLT3 = details: read-out: apparent Kd; compound concentrations: 100 nM and 1000 nM (sheet 'Samples'), CATDS: 7.5963882735203103E-2; n = 1
FYN = details: read-out: apparent Kd; compound concentrations: 100 nM and 1000 nM (sheet 'Samples'), CATDS: 6.1091429900981202E-2; n = 1
HCK = details: read-out: apparent Kd; compound concentrations: 100 nM and 1000 nM (sheet 'Samples'), CATDS: 0.204546800943642; n = 1
LCK = details: read-out: apparent Kd; compound concentrations: 100 nM and 1000 nM (sheet 'Samples'), CATDS: 6.2891353750110596E-2; n = 1
LYN = details: read-out: apparent Kd; compound concentrations: 100 nM and 1000 nM (sheet 'Samples'), CATDS: 6.1198388947790797E-2; n = 1
MAP2K5 = details: read-out: apparent Kd; compound concentrations: 100 nM and 1000 nM (sheet 'Samples'), CATDS: 0.12646942491879101; n = 1
MAPK14 = details: read-out: apparent Kd; compound concentrations: 100 nM and 1000 nM (sheet 'Samples'), CATDS: 5.4651958851346001E-2; n = 1
PTK6 = details: read-out: apparent Kd; compound concentrations: 100 nM and 1000 nM (sheet 'Samples'), CATDS: 6.47566338134071E-2; n = 1
RIPK2 = details: read-out: apparent Kd; compound concentrations: 100 nM and 1000 nM (sheet 'Samples'), CATDS: 0.112898428987699; n = 1
RIPK3 = details: read-out: apparent Kd; compound concentrations: 100 nM and 1000 nM (sheet 'Samples'), CATDS: 6.7046149691073503E-2; n = 1
SRC = details: read-out: apparent Kd; compound concentrations: 100 nM and 1000 nM (sheet 'Samples'), CATDS: 7.0333029214927095E-2; n = 1
YES1 = details: read-out: apparent Kd; compound concentrations: 100 nM and 1000 nM (sheet 'Samples'), CATDS: 8.7589956864903007E-2; n = 1
CAMK4 = details: read-out: apparent Kd, compound concentrations: 100 nM and 1000 nM (sheet 'Samples'), n = 1
CSNK1A1 = details: read-out: apparent Kd; compound concentrations: 100 nM and 1000 nM (sheet 'Samples'), CATDS: 0.27381506430700697; n = 1
RIOK2 = details: read-out: apparent Kd; compound concentrations: 100 nM and 1000 nM (sheet 'Samples'), CATDS: 0.35131899059620803; n = 1

Structure (SMILES): CC(=O)c1cccc(NC(=O)NC2CCN(c3ccnc(Nc4ccc(F)cc4)n3)C2)c1 (stereo not drawn) [GSK1379710A]
- potency estimated from few doses (CAMK2B; CATDS: 0.45537516387232402): 0.658 µM
- potency estimated from few doses (CDC42BPG; CATDS: 0.32700083085172899): 1.22 µM
- potency estimated from few doses (TGFBR2): 2 µM

Structure (SMILES): c1ccc(Oc2ccc(Nc3ccnc4cc(-c5ccc(CNCCN6CCOCC6)o5)ccc34)cc2)nc1 [GW567145X]
- potency estimated from few doses (CAMK2B; CATDS: 8.8630985713884503E-2): 0.448 µM
- potency estimated from few doses (FLT3): 0.62 µM
- potency estimated from few doses (FYN): 1.08 µM
- potency estimated from few doses (HCK): 0.118 µM
- potency estimated from few doses (LCK): 0.994 µM
- potency estimated from few doses (LYN): 1.08 µM
- potency estimated from few doses (MAP2K5): 0.239 µM
- potency estimated from few doses (MAPK14): 1.55 µM
- potency estimated from few doses (PTK6): 0.917 µM
- potency estimated from few doses (RIPK2): 0.288 µM
- potency estimated from few doses (RIPK3): 0.837 µM
- potency estimated from few doses (SRC): 0.742 µM
- potency estimated from few doses (YES1): 0.459 µM

Structure (SMILES): C/C(=C1/SC(NCc2cccs2)=NC1=O)c1ccc2ncccc2c1 [RO4607009-000]
- potency estimated from few doses (CAMK4; CATDS: 0.39593568375035498): 2.26 µM
- potency estimated from few doses (CDC42BPG; CATDS: 0.67827085462466996): 0.701 µM

Structure (SMILES): COc1ccc(C2=C(N3CCc4ccccc43)C(=O)NC2=O)cc1 [SB-361058]
- potency estimated from few doses (CAMK4; CATDS: 0.39976270483603599): 1.17 µM
- potency estimated from few doses (CSNK1A1): 2.59 µM
- potency estimated from few doses (RIOK2): 1.48 µM
